Survival data for 29 compounds are collected here from PubChem BioAssay AID463173 (ICCB-Longwood Screening Facility, Harvard Medical School, 2010).

The campaign covered roughly 52,000 compounds. About 4,300 (8.3%) were called active. Many of the other results were omitted from the sample, so actives are more common in it than they were. Values without a mark were called inactive. No stated cut-off is given here; in the data, active means survival mostly below about 52% (no sharp cut-off); inactive means mostly above about 56%.

This test deals with DeltatarO mutant. As to the kind of experiment: growth inhibition of S. aureus wild type versus tarO mutant, primary screen, teichoic acid synthesis inhibitors, RN4220, OD600 (AID 463173). The conditions noted are these: OD600, 18 h, stronger effect = lower value, screened at 18.75 µg/mL (by protocol).
On to `CCN(CC)S(=O)(=O)c1ccc(NC(=O)CCc2c(C)nc3cc(-c4ccc(Cl)cc4)nn3c2C)cc1`, for which the survival was 92%.

With `CC(=O)c1cccc(NC(=O)c2nc(-c3ccccc3)n(-c3cccc(Cl)c3)n2)c1`, the survival was 68%.

In the case of `COC(=O)c1cc(NC(=O)c2ccc(-c3ccc(Cl)cc3Cl)o2)cc(C(=O)OC)c1`, the survival was 53%.

Consider `CCOc1ccc(NC(=O)Cc2c[nH]c3ccccc23)cc1`, for which the survival is 80%.

As to `O=C(Nc1ccc(F)cc1F)C1CCN(S(=O)(=O)c2ccc3[nH]c(=O)ccc3c2)CC1`, the survival is 83%.

For the compound `COCCNC(=O)C1CCN(S(=O)(=O)c2ccc3c(c2)CCCN3C(C)=O)CC1`, the survival is 85%.

With `Cc1cccc(NC(=O)Cn2cc(C(=O)c3ccco3)c3ccccc32)c1C`, the survival is 55%.

Turning to `Cc1nc(-c2ccc(S(=O)(=O)N(C)Cc3ccccc3)cc2)co1`, the survival is 95%.

Consider `CCCCCNS(=O)(=O)c1ccc(N2CCCCS2(=O)=O)cc1`, for which the survival is 77%.

`COc1ccccc1CNC(=O)CC(c1ccc(OC)c(OC)c1)N1Cc2ccccc2C1=O` (centres undefined): the survival was 83%.

Take `COc1cccc(NC(=O)c2oc3ccccc3c2NC(=O)c2ccccc2C)c1`: the survival is 43% (active).

As to `Cn1nc(C(=O)N2CCN(c3ccccc3F)CC2)c2c1-c1ccccc1S(=O)(=O)C2`, the survival is 60%.

With `COc1ccc(CNC(=O)Cn2c(=O)nc(-c3ccccc3)c3ccccc32)cc1OC`, the survival was 89%.

For the compound `O=C(Nc1ccc(NC(=O)c2cc3ccccc3o2)cc1)c1ccccc1`, the survival is 86%.

For `Cc1ccccc1OCC(=O)Nc1ccc(S(=O)(=O)N(Cc2ccccc2)c2ccccc2)cc1`, the survival was 66%.

As to `Cc1ccc(NC(=O)CSc2nc(C3CCCC3)nc3c2c(=O)n(C)c(=O)n3C)c(C)c1`, the survival was 73%.

Regarding `COc1ccc(-c2cc(=O)oc3c4c(ccc23)OCN(Cc2cccc(OC)c2)C4)cc1`, the survival is 38% (active).

Take `CCN(CC)c1cc(C)c2cc(NC(=O)c3cccc(OC)c3OC)ccc2n1`: the survival was 95%.

`Cc1ccc(NC(=O)Cn2nnc3sc(-c4ccccc4)cc3c2=O)cc1Cl`: the survival was 52%.

`COc1cc([N+](=O)[O-])ccc1NC(=O)N1CCC2(CC1)Nc1cc(F)ccc1-n1cccc12`: the survival was 46% (active).

With `Cc1cc(C)c(S(=O)(=O)NCC(c2ccco2)S(=O)(=O)c2cccs2)c(C)c1` (centres undefined), the survival was 25% (active).

For `Cc1c(C(=O)Nc2ccccc2Cl)sc2ncnc(N(C)C3CCCCC3)c12`, the survival was 92%.

As to `COCCn1c(COc2ccc(Cl)cc2)nnc1SCC(=O)OC`, the survival was 96%.

On to `COc1ccc(OCC(=O)N2CCC(c3nc4ccccc4s3)CC2)cc1`, for which the survival was 68%.

For the compound `O=C(Nc1ccc(OC(F)(F)F)cc1)C(Cc1ccccc1)NS(=O)(=O)c1cccc2nsnc12` (centres undefined), the survival is 49% (active).

For the compound `Cc1c(Cl)cccc1-n1ncc(C(=O)NC2CCCC2)c1C1CCN(C(=O)OC(C)(C)C)CC1`, the survival was 102%.

As to `CCCN(CCC)C(=O)c1nn(C)c2c1CSc1ccc(C)cc1-2`, the survival was 92%.

On to `CC(C)c1ccc(NC(=O)C2CCCN2S(=O)(=O)c2ccc3nc(-c4ccccc4)[nH]c3c2)cc1` (centres undefined), for which the survival was 44%.

With `N#Cc1ccc(-c2cccs2)nc1SCc1c(F)cccc1Cl`, the survival was 36% (active).
